These results are taken from PubChem BioAssay (Tox21).

Structures are written as SMILES. Values joined by “and” are separate entries in the source; they are usually repeats but may differ in a detail not shown here. Equal values may be shown once. Records with an inconclusive call do not appear. Entries that show only a call come without a potency. Where a structure was tested more than once in an assay, its records may differ in their call. Active and inactive are the calls of the source. Unless noted, the call rests on the fitted dose curve; in most records, active means well fitted cell-killing curve with a large enough effect in the repeat runs; inconclusive means weak or mixed curves, or effect the other way; inactive means no such curve, though single readings can be large or run the other way.

The first assay in a line: qHTS assay for small molecule agonists of the antioxidant response element (ARE) signaling pathway - cell viability counter screen (AID 743203; calls by dose curve; further: nearly all actives have a fitted effect of over 55% in size). Particulars: ARE-bla HepG2 viability, CellTiter-Glo luminescence, 16 h; series mostly up to 73.3 µM. Summed up: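 ARE-bla HepG2 cells were plated, rested 5 h at 37C/5% CO2, then exposed to compounds in DMSO for 16 h. Viability was read as CellTiter-Glo luminescence after 30 min at room temperature, in the same wells as the ARE screen.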
In general terms: In qHTS, concentration-response curves come from the screen itself.
In the case of `CCC(=O)O`, the Potency entry is “inactive”. For `NCCNCCNCCNCCN`, the Potency entry was “inactive”. Still for that read-out and setting: then `CCOC(=O)[C@H](CCc1ccccc1)N[C@@H](C)C(=O)N1Cc2ccccc2C[C@H]1C(=O)O`, with “inactive”; and `O=C(Oc1ccccc1)c1ccc(O)cc1`, with “inactive”.

A further assay in a line: qHTS assay for small molecule activators of the heat shock response signaling pathway - cell viability counter screen (AID 743209). Further: nearly all actives have a fitted effect of over 50% in size. Further: potency means the concentration at half of the fitted maximal effect. Particulars: HSE-bla HeLa viability, CellTiter-Glo luminescence, 5 h; series mostly up to 62.6 µM. Summed up:
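HSE-bla HeLa cells plated overnight, then exposed to Tox21 compounds (23 nL in DMSO) for 5 h at 37 C. After the bla reporter read, CellTiter-Glo was added in the same wells and luminescence read after 30 min at room temperature.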
Turning to `COC(=O)Nc1nc2ccc(Sc3ccccc3)cc2[nH]1`, the Potency entry is “inactive”. In the case of `CCCCCCCCC`, the Potency entry is “inactive”. For the molecule `OC[C@@H](O)[C@H](O)[C@H](O)[C@@H](O)CO`, the Potency entry is “inactive”. Consider `CC(C)Cc1ccccc1`, for which the Potency entry is “inactive”. In the case of `CC1=C(CC(=O)O)c2cc(F)ccc2/C1=C\c1ccc(S(C)=O)cc1` (stereo unspecified), the Potency result was “inactive”. Same read-out and setting: the result for `Cc1cc(O)c2c(c1)C(=O)c1cc(O)cc(O)c1C2=O` reads “inactive”; that for `CCCCCCCCCCCCOCC1CO1` (stereo unspecified), “inactive”.

As to `OC1CCCC1`, the Potency result is “inactive”. Still for that read-out and setting: then `NC(=O)/N=N/C(N)=O`, with “inactive”; and `c1ccc2ccccc2c1`, with “inactive”. Same read-out and setting: the result for `CC1(C)O[C@@H]2C[C@H]3[C@@H]4C[C@H](F)C5=CC(=O)CC[C@]5(C)[C@H]4[C@@H](O)C[C@]3(C)[C@]2(C(=O)CO)O1` reads “inactive”; that for `Cc1ccc(C(=O)O)o1`, “inactive”. The same measure, in the same setting: then `C=C(C#N)C(=O)OCC`, with “inactive”; and `O=C(c1ccc(O)cc1)c1ccc(O)cc1O`, with “inactive”; and `O=C(c1cc(O)c(O)c(O)c1)c1ccc(O)c(O)c1O`, with “inactive”. `O=S(=O)(O)CCS`: the Potency result was “inactive”.

For `OCC1CCCO1` (stereo unspecified), the Potency result was “inactive”. For `Cc1ccc(N)c(S(=O)(=O)O)c1`, the Potency result is “inactive”. Still for that read-out and setting: the result for `NCCc1ccc(O)c(O)c1` reads “inactive”. On the same count and under the same terms, then `CCCCC(CC)COC(=O)/C=C\C(=O)OCC(CC)CCCC` (stereo unspecified), with “inactive”; and `CCCCC/C=C\C/C=C\CCCCCCCC(=O)OC`, with “inactive and 38.9 µM (active)”; and `Nc1nc2ncc(CNc3ccc(C(=O)N[C@@H](CCC(=O)O)C(=O)O)cc3)nc2c(=O)[nH]1`, with “inactive”. The same measure, in the same setting: then `NS(=O)(=O)c1cc2c(cc1Cl)NC=NS2(=O)=O`, with “inactive”; and `CCC(=O)O`, with “inactive”; and `NCCNCCNCCNCCN`, with “inactive”.

Another assay in a line: qHTS assay for small molecule activators of the heat shock response signaling pathway (AID 743210; active means well fitted activation curve with a large enough effect in the signal ratio in the repeat runs, with a control signal flat, not every such curve was filed as active; the % refers to the signal ratio;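 further: HeLa cells with beta-lactamase reporter driven by heat shock elements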). Particulars: HeLa HSE-bla reporter, beta-lactamase ratio, 5 h; series mostly up to 62.6 µM. Summed up:
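In HSE-bla HeLa cells, 5 h compound incubation (37 C) precedes addition of LiveBLAzer B/G substrate; after 2.5 h at room temperature, fluorescence intensity indicates reporter induction.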
On to `CCCCOCCOCCOC(=O)CCCCC(=O)OCCOCCOCCCC`, for which the result was inactive. The same measure, in the same setting: then `CCCCCCCCC`, with “inactive”; and `OC[C@@H](O)[C@H](O)[C@H](O)[C@@H](O)CO`, with “inactive”. Same read-out and setting: the result for `CC(C)Cc1ccccc1` reads “inactive”. The same measure, in the same setting: the result for `CC1=C(CC(=O)O)c2cc(F)ccc2/C1=C\c1ccc(S(C)=O)cc1` (stereo unspecified) reads “inactive”; that for `CCCCCC/C=C/CCCCCCCC(=O)O`, “inactive”; that for `O=S(=O)(Oc1ccc(Cl)cc1Cl)c1ccccc1`, “inactive”. On to `O=[N+]([O-])c1cccc(Cl)c1`, for which the outcome was inactive.

For `CCCCCCCCCCCCOCC1CO1` (stereo unspecified), the result was inactive. Still for that read-out and setting: the result for `Cc1ccc(C)c(C)c1` reads “inactive”; that for `OC1CCCC1`, “inactive”. In the case of `c1ccc2ccccc2c1`, the outcome was inactive. Same read-out and setting: the result for `CC1(C)O[C@@H]2C[C@H]3[C@@H]4C[C@H](F)C5=CC(=O)CC[C@]5(C)[C@H]4[C@@H](O)C[C@]3(C)[C@]2(C(=O)CO)O1` reads “inactive”; that for `Cc1ccc(C(=O)O)o1`, “inactive”; that for `C=C(C#N)C(=O)OCC`, “inactive”. On to `O=C(c1ccc(O)cc1)c1ccc(O)cc1O`, for which the result was inactive. In the case of `Nc1cc(-c2ccncc2)c[nH]c1=O`, the outcome was inactive. Still for that read-out and setting: then `O=C(c1cc(O)c(O)c(O)c1)c1ccc(O)c(O)c1O`, with “inactive”.

As to `O=S(=O)(O)CCS`, the outcome was inactive. On the same count and under the same terms, then `OCC1CCCO1` (stereo unspecified), with “inactive”; and `Cc1ccc(N)c(S(=O)(=O)O)c1`, with “inactive”; and `CCOC(=O)C1OC1c1ccccc1` (stereo unspecified), with “inactive”. On to `CC1COc2ccccc2N1C(=O)C(Cl)Cl` (stereo unspecified), for which the result was inactive. Regarding `O=C(O)c1cc(-c2ccccc2)nc2ccccc12`, the outcome was inactive. With `CCCCC/C=C\C/C=C\CCCCCCCC(=O)OC`, the result was inactive. The same measure, in the same setting: then `Nc1nc2ncc(CNc3ccc(C(=O)N[C@@H](CCC(=O)O)C(=O)O)cc3)nc2c(=O)[nH]1`, with “inactive”; and `O=[N+]([O-])C(CO)(CO)CO`, with “inactive”. With `NS(=O)(=O)c1cc2c(cc1Cl)NC=NS2(=O)=O`, the result was inactive. Still for that read-out and setting: the result for `CCC(=O)O` reads “inactive”.

For `NCCNCCNCCNCCN`, the outcome was inactive. In the case of `CCOC(=O)[C@H](CCc1ccccc1)N[C@@H](C)C(=O)N1Cc2ccccc2C[C@H]1C(=O)O`, the outcome was inactive.

As to `O=C(Oc1ccccc1)c1ccc(O)cc1`, the outcome was inactive.
